A selection: hits, their analogues and other compounds. The true share with any hit is near 9.3%.
ELG1 genotoxic: qHTS screen for small molecules that induce genotoxicity in human embryonic kidney (HEK293T) cells expressing luciferase-tagged ELG1; HEK293T ELG1-luciferase reporter, luminescence, 16 h; Potency, µM (series often up to 46 µM), without a hit: at the highest dose activity change, positive = activation, hits mostly activators; 330,000 compounds, 1.3% hits; note: % of control where 0% means no effect; nearly all actives have a fitted effect of over 60% in size
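HEK293T cells expressing luciferase-tagged ELG1 were treated with compound or DMSO for 16 hr at 37°C. Luciferase activity was then read after 30 min with ONE-Glo at room temperature; rising signal flags genetic stress.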
SMN2 splice enh: qHTS Assay for Enhancers of SMN2 Splice Variant Expression | HEK293 SMN2-luciferase splicing reporter, luminescence, 30-36 h | Potency, µM (series often up to 46.1 µM), for inactives: top-dose activity change, positive = activation, most hits filed as activators | 210,000 compounds, 2.8% hits | AID 1458, 2008; note: % of control where 0% means no effect; nearly all actives have a fitted effect of over 55% in size
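HEK293 cells carry an SMN2 minigene-luciferase reporter in which exon 7 inclusion puts luciferase in frame. Cells were seeded at 2000 cells/well, attached for 10-12 hours, then exposed to compounds for 30-36 hours at 37C before ONE-Glo luminescence.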
ELG1 DNA repair: qHTS screen for small molecules that inhibit ELG1-dependent DNA repair in human embryonic kidney (HEK293T) cells expressing luciferase-tagged ELG1. HEK293T ELG1-luciferase reporter, luminescence, 16 h; DNA damage induced by 5-fluorouridine. Potency, µM (highest dose often 46.1 µM), without a hit: at the highest dose activity change, negative = inhibition, actives largely listed as inhibitors. 330,000 compounds, 2.3% hits. AID 504467, 2011; note: % is set by controls: 0 for no effect and ±100 for the full control effect; nearly all actives have a fitted effect of over 55% in size
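In this reporter screen, reduction of luminescence relative to DMSO vehicle indicated activity. Compounds and 5-fluorouridine were added together to 2,000 cells per well, incubated for 16 hr at 37 °C, then developed with ONE-Glo.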
FLuc modulator: qHTS profiling assay for firefly luciferase inhibitor/activator using purifed enzyme and Km concentrations of substrates (counterscreen for miR-21 project); purified FLuc, Km substrates, luminescence inhibition; 360,000 compounds, 6.9% hits; Potency, µM (doses to about 57.5 µM), for inactives: at the highest dose activity change, negative = inhibition, usual class: inhibitors;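 note: plate controls were vehicle for no effect and reference inhibitor for full effect; nearly all actives have a fitted effect of over 55% in size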
Target sequence (P08659 whole entry, looked up): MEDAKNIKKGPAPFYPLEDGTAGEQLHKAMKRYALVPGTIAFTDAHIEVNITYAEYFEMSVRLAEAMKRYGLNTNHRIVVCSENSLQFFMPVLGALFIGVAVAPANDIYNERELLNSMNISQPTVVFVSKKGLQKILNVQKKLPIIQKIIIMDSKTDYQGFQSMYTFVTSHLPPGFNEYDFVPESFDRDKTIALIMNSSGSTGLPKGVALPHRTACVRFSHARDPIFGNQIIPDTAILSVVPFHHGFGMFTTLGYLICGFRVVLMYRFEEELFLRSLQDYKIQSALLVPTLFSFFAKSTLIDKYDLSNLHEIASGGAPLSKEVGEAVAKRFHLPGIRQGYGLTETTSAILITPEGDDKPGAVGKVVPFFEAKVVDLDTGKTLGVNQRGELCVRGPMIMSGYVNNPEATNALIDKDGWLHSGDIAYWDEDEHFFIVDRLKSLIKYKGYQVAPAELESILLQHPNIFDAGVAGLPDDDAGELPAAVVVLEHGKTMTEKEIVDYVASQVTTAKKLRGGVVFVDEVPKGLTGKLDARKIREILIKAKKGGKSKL
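Biochemical qHTS of compounds, final roughly 60 µM downward over six points, against 10 nM purified firefly luciferase using Km concentrations of substrates (10 uM D-luciferin, 10 uM ATP) in Tris acetate pH 7.5 buffer; luminescence output.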
NPC1 prom act: qHTS Assay for NPC1 Promoter Activators; Huh7 NPC1 promoter luciferase reporter, 24 h; 320,000 compounds, 2.4% hits; Potency, µM (series often up to 9.22 µM), for the others: at the highest dose activation, usual class: activators; note: % of control where 0% means no effect; nearly all actives have a fitted effect of over 60% in size
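Huh7 cells stably carrying NPC1 promoter–luciferase, plated in Opti-MEM with 10% FBS for 2 h, were exposed to compound in DMSO for 24 h at 37 °C; luciferase reagent was added for 10 min and luminescence read.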
Rab9 promoter act: qHTS Assay for Rab9 Promoter Activators | Huh7 Rab9 promoter-luciferase reporter, luminescence, 24 h | Potency, µM (top dose mostly 9.22 µM), inactives show at the highest dose activation, negative = inhibition, usual class: activators | 320,000 compounds, 2.8% hits | AID 485297, 2010; note: % of control where 0% means no effect; nearly all actives have a fitted effect of over 60% in size
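Using Huh7 cells stably transfected with Rab9 promoter–luciferase, compounds were incubated 24 h at 37 °C, 5% CO2; luciferase luminescence was read 10 min after reagent addition.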
* = called active by the depositor; [ ] = another dose, or the depositor's remark. Calls come from the whole dose curve; as a rule, active = well fitted curve in the direction sought with a large enough effect; inconclusive = small, poorly fitted or top-dose-only effect, or another doubt; inactive = no such curve, though single readings can be large; an effect the other way counts as inactive or inconclusive. Potency is the fitted concentration of half-maximal effect.

For COc1ccc(CCn2c(=O)c3cccnc3n(CC(=O)Nc3cccc(C)c3)c2=O)cc1OC the results were SMN2 splice enh -7% and FLuc modulator -2%.
`COc1ccc(OC)c(Nc2nc3ccccc3nc2-n2nc(C)cc2C)c1` gave SMN2 splice enh -7% and FLuc modulator -5%.
Screening N/C(=N\OC(=O)c1ccco1)c1cccc([N+](=O)[O-])c1 returned ELG1 genotoxic inconclusive, ELG1 DNA repair inconclusive, FLuc modulator 24µM*, NPC1 prom act 21% and Rab9 promoter act 17%.
Screening CN(c1nc2nonc2nc1NC1CC1)C1CCOC1 (centres undefined) returned ELG1 genotoxic -6%, ELG1 DNA repair inconclusive, FLuc modulator -20%, NPC1 prom act -5% and Rab9 promoter act -1%.
For Cc1ccc(N/C=C/C(=O)c2ccccc2)cc1Br the results were ELG1 genotoxic inconclusive, ELG1 DNA repair inconclusive, FLuc modulator 0.6µM*, NPC1 prom act 4µM* and Rab9 promoter act 3.2µM*.
`Cn1c(-c2ccccc2)cnc1SCc1nc2ccccc2c(=O)[nH]1` gave ELG1 genotoxic 2.1µM*, SMN2 splice enh 2.5µM*, ELG1 DNA repair inconclusive, FLuc modulator 6µM*, NPC1 prom act 2.8µM* and Rab9 promoter act 1.4µM*.
`COc1cccc(/C(C)=N/NC(=O)c2cc(-c3cccnc3)nc3ccccc23)c1` gave ELG1 genotoxic 0%, SMN2 splice enh -17%, ELG1 DNA repair inconclusive, FLuc modulator -18%, NPC1 prom act 0% and Rab9 promoter act 0%.
CC(=O)c1cccc(NC(=O)c2ccc3c(c2)OCO3)c1 was read as ELG1 genotoxic 16%, ELG1 DNA repair inconclusive, FLuc modulator 27µM*, NPC1 prom act inconclusive and Rab9 promoter act inconclusive.
For COc1ccc2nc(NC(=O)CSc3cn[nH]n3)sc2c1 the results were ELG1 genotoxic inconclusive, ELG1 DNA repair inconclusive, FLuc modulator 6.7µM*, NPC1 prom act inconclusive and Rab9 promoter act 4µM*.
For O=C(Nc1ccc(C(F)(F)F)cc1)N1CCN(c2ccnc3cc(Cl)ccc23)CC1 the results were ELG1 genotoxic -6%, ELG1 DNA repair inconclusive, FLuc modulator 4%, NPC1 prom act -1% and Rab9 promoter act -2%.
Screening Cc1cccc(C)c1NC(=O)CN(C)CC(=O)N1CC(=O)Nc2ccccc21 returned ELG1 genotoxic 3% and ELG1 DNA repair -10%.
COc1ccc(-n2nc(C(=O)NCC(=O)Nc3cc(Cl)c(OC)cc3OC)c3ccccc3c2=O)cc1 was read as ELG1 genotoxic -7%, ELG1 DNA repair inconclusive, FLuc modulator -2%, NPC1 prom act -12% and Rab9 promoter act -7%.
`COc1ccc(-n2nc(C(=O)NCC(=O)N3CCN(C)CC3)c3ccccc3c2=O)cc1OC` gave ELG1 genotoxic 1%, SMN2 splice enh -5%, ELG1 DNA repair 7%, FLuc modulator inconclusive, NPC1 prom act 3% and Rab9 promoter act 1%.
`CCOC(=O)CSc1nc(C)c(C(=O)OCC)s1` gave ELG1 genotoxic 1%, SMN2 splice enh 3%, ELG1 DNA repair 7%, FLuc modulator -18%, NPC1 prom act 1% and Rab9 promoter act -1%.
`Cn1cc(Cl)c(C(=O)Nc2nc3ccc([N+](=O)[O-])cc3s2)n1` gave ELG1 genotoxic 5%, ELG1 DNA repair inconclusive, FLuc modulator 1.2µM*, NPC1 prom act inconclusive and Rab9 promoter act inconclusive.
For CCCc1cc(C(=O)NC2CCCCC2)no1 the results were ELG1 genotoxic 16µM*, SMN2 splice enh 14µM*, ELG1 DNA repair inconclusive, FLuc modulator inconclusive, NPC1 prom act 4µM* and Rab9 promoter act inconclusive.
Cc1cc(C2=NNC(=NCCc3ccccc3)SC2)c(C)n1-c1c(C)n(C)n(-c2ccccc2)c1=O was read as ELG1 genotoxic -5%, ELG1 DNA repair -10%, FLuc modulator -6%, NPC1 prom act -4% and Rab9 promoter act 2%.
COc1cccc(/C=C2\SC(=S)N(CCCC(=O)N3CCCCC3CCO)C2=O)c1 (centres undefined) was read as ELG1 genotoxic -12%, ELG1 DNA repair inconclusive, FLuc modulator inconclusive, NPC1 prom act -9% and Rab9 promoter act -37%.
Screening COc1ccc(Nc2cc(C(=O)NCc3cccnc3)c3ccccc3n2)c(OC)c1 returned ELG1 genotoxic -6%, SMN2 splice enh -8%, ELG1 DNA repair -16%, FLuc modulator 11µM*, NPC1 prom act 1% and Rab9 promoter act -9%.
O=C1CC(SCCO)C(=O)N1c1ccc(Oc2ccccc2)cc1 (centres undefined) was read as ELG1 genotoxic 5%, SMN2 splice enh 9%, ELG1 DNA repair 7%, FLuc modulator 21µM*, NPC1 prom act 23% and Rab9 promoter act 21%.
COc1ccc(C(=O)C=CNNC(=O)c2ccc(Cl)cc2)cc1 was read as ELG1 genotoxic 7%, ELG1 DNA repair -12%, FLuc modulator -6%, NPC1 prom act -7% and Rab9 promoter act -6%.
`CCOc1ccc(C2NC(=O)C(C#N)=C(S)N2c2cccc(C)c2)cc1OC` (centres undefined) gave ELG1 genotoxic 0%, ELG1 DNA repair -13%, FLuc modulator -20%, NPC1 prom act 0% and Rab9 promoter act -3%.
Screening CC1(C)CC(=O)c2c(O)cc(OCC(=O)Nc3ccc(S(N)(=O)=O)cc3)cc2O1 returned ELG1 genotoxic -6%, ELG1 DNA repair inconclusive, FLuc modulator -10%, NPC1 prom act 6% and Rab9 promoter act -8%.
`COc1ccc2cc(-c3ccccc3F)ncc2c1` gave ELG1 genotoxic inconclusive, ELG1 DNA repair inconclusive, FLuc modulator 0.95µM*, NPC1 prom act 1.4µM* and Rab9 promoter act inconclusive.
For CC(=O)Oc1ccc2cc(-c3nc4ccccc4n3C)c(=O)oc2c1 the results were ELG1 genotoxic inconclusive, SMN2 splice enh inconclusive, ELG1 DNA repair inconclusive, FLuc modulator inconclusive, NPC1 prom act inconclusive and Rab9 promoter act 2.8µM*.
Cc1csc(NC(=S)NC(=O)c2ccccc2)n1 was read as ELG1 genotoxic 21µM*, ELG1 DNA repair inconclusive, FLuc modulator 13µM*, NPC1 prom act inconclusive and Rab9 promoter act inconclusive.
N=c1c(-c2nc3ccccc3[nH]2)cc(C(=O)c2ccco2)nn1-c1ccccc1 was read as ELG1 genotoxic -4%, SMN2 splice enh -33%, ELG1 DNA repair 16µM*, FLuc modulator -4%, NPC1 prom act -1% and Rab9 promoter act -7%.
CN(c1ccccc1)S(=O)(=O)c1cccc(C(=O)Nc2nccs2)c1 was read as ELG1 genotoxic -6%, SMN2 splice enh -33%, ELG1 DNA repair -13%, FLuc modulator -6%, NPC1 prom act -4% and Rab9 promoter act 0%.

Screening results (PubChem)
